Measurements reported in PubChem BioAssay.
Values without a mark were called inactive. No rule for the calls is given here.

tested on: Aerobactin synthetase IucA (Klebsiella pneumoniae hvKP1); assay: IucA enzyme inhibition, primary screen, biochemical, Spectrum library (AID 1346200); settings: malachite green pyrophosphate, A620, at 8 µM, active compounds read low;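 also: 100% = wells without compound and 0% = wells lacking enzyme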

In order of falling activity remaining:
1. C=C(NC(=O)C(=C)NC(=O)c1csc(C2=NC3c4csc(n4)C4NC(=O)c5csc(n5)C(C(C)(O)C(C)O)NC(=O)C5CSC(=N5)C(=CC)NC(=O)C(C(C)O)NC(=O)c5csc(n5)C3(CC2)NC(=O)C(C)NC(=O)C(=C)NC(=O)C(C)NC(=O)C(C(C)CC)NC2C=Cc3c(C(C)O)cc(nc3C2O)C(=O)OC4C)n1)C(N)=O (configuration not stated)  121%
2. Cc1cc(C)nc(NS(=O)(=O)c2ccc(N)cc2)n1  111%
3. CC1(C)CC[C@@]2(C(=O)O)C(C1)C1=CCC3[C@@]4(C)CC[C@H](O)C(C)(C)C4CC[C@@]3(C)[C@]1(C)C[C@@H]2O (some centres not stated)  99.8%
4. COc1ccc(-c2c(O)c3c(OC)c4c(cc3oc2=O)OC(C)(C)CC4)cc1  99.1%
5. COc1cc(O)c2c(c1)C(=O)c1cc(C)cc(O)c1C2=O  97.7%
6. Cc1ccccc1OCC(O)CO (configuration not stated)  95.2%
7. CO[C@H]1O[C@H](CO)C(O[C@@H]2OC(C(=O)O)[C@@H](O[C@H]3O[C@H](COS(=O)(=O)O)C(O[C@@H]4OC(C(=O)O)[C@@H](O[C@H]5O[C@H](CO)C(O[C@@H]6OC(C(=O)O)[C@@H](O[C@H]7O[C@H](COS(=O)(=O)O)C(O[C@@H]8OC(C(=O)O)=C[C@H](O)C8OS(=O)(=O)O)[C@H](O)[C@H]7NC(C)=O)[C@H](O)[C@H]6O)[C@H](O)[C@H]5NC(C)=O)[C@H](O)[C@H]4O)[C@H](O)[C@H]3NC(C)=O)[C@H](O)[C@H]2O)[C@H](O)[C@H]1NC(C)=O (some centres not stated)  92.9%
